The source of these data is PubChem BioAssay (NCI).

Some test systems named below: HCT-15 colon; HT29 colon; SNB-75 CNS; SNB-19 CNS; U251 CNS; PC-3 prostate; SK-MEL-5 melanoma; LOX IMVI melanoma; SK-MEL-28 melanoma.
Common to all, as to assay: NCI-60 one-dose screen, 48 h (100 = growth as untreated, 0 = no growth, -100 = all killed)
Conditions in all cases: 10 µM unless noted

Molecules are shown by their SMILES. This is part of a sample that, as a whole, favours compounds with a hit. Of some 83,000 tested, about 20% had one in any assay.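 Results are percent growth after 48 hours of single-concentration exposure. 100 means growth as in untreated cells, lower positive values show inhibition; negative values down to -100 show cell death.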 Unmarked numbers belong to inactive results. Active and inactive are the calls of the source. The calls were made as follows: active = growth percent below 10; inactive = the rest.

On to `Fc1ccc(NCc2nnc(-c3ccc(Cl)cc3)o2)cc1`, for which the growth in the assay on HCT-15 colon is 81.7%; in the assay on HT29 colon, 70%; in the assay with SNB-75 CNS it was 73.6%; in the assay on SNB-19 CNS, 83.2%; with U251 CNS, 77.8%; in the assay on PC-3 prostate it was 54.3%. Also, the growth with SK-MEL-5 melanoma is 79.8%; with LOX IMVI melanoma, 80.1%; with SK-MEL-28 melanoma it was 93.9%.
In the case of `CC(Cc1ccco1)C(=O)NC(N)=O` (stereo not drawn), the growth was 99.3% with HCT-15 colon; 102% in the assay on HT29 colon; 91.8% with SNB-75 CNS; 105% in the assay with SNB-19 CNS; 108% in the assay on U251 CNS; 98.4% in the assay with PC-3 prostate. Moreover, the growth was 98.6% in the assay with SK-MEL-5 melanoma, 97.4% in the assay on LOX IMVI melanoma and 105% in the assay on SK-MEL-28 melanoma.
Regarding `c1ccc(CN2C(c3ccccc3)=Nc3ccccc3C2c2c[nH]c3ccccc23)cc1` (stereo not drawn), the growth with HCT-15 colon was 35.6%; in the assay with HT29 colon, 15.1%; in the assay on SNB-75 CNS, 59.2%; with SNB-19 CNS, 49.1%; in the assay with U251 CNS, 35.7%; with PC-3 prostate it was 29.8%. Further, the growth in the assay on SK-MEL-5 melanoma was 42.4%; in the assay on LOX IMVI melanoma it was 15.4%.
`Cn1c2ccccc2c2c3c(c4c5cccnc5[nH]c4c21)C(=O)N(O)C3=O`: the growth with HCT-15 colon was 67.4%; in the assay on HT29 colon, 28.9%; with SNB-75 CNS, 61%; in the assay on SNB-19 CNS, 38.1%; in the assay on U251 CNS, 21%; in the assay on PC-3 prostate, 42.4%. Further, the growth with SK-MEL-5 melanoma was 12.7%; with LOX IMVI melanoma, 2.63% (active).
Consider `Cc1ccc(N(CC(=O)Nc2ccc(S(=O)(=O)NC3CCN(C)CC3)cc2)S(=O)(=O)c2ccc(Cl)cc2)cc1`, for which the growth in the assay on HCT-15 colon is 90.6%; with HT29 colon, 10.2%; in the assay on SNB-75 CNS it was 58.7%; in the assay with SNB-19 CNS, 88.3%; with U251 CNS it was 19.5%; in the assay with PC-3 prostate, 84.1%. The growth in the assay with SK-MEL-5 melanoma was -9.84% (active); with LOX IMVI melanoma, -58.1% (active); with SK-MEL-28 melanoma it was -68.3% (active).
On to `C=C1C(=O)O[C@H]2[C@H]1CC/C(COC(=O)NCCc1c[nH]c3ccccc13)=C\CC[C@@]1(C)O[C@@H]21`, for which the growth in the assay with HCT-15 colon was -9.58% (active); in the assay with HT29 colon, -39.8% (active); with SNB-75 CNS it was 61.3%; in the assay with SNB-19 CNS, 56.9%; in the assay with U251 CNS, 59.9%; in the assay with PC-3 prostate, 35.1%. The growth is 12.8% with SK-MEL-5 melanoma, -63.2% (active) in the assay with LOX IMVI melanoma and -17.6% (active) with SK-MEL-28 melanoma.
Take `Cc1ccc(-c2nn(Cc3cn(-c4cc(C)nc5ccccc45)nn3)c3ncnc(N)c23)cc1`: the growth in the assay on HCT-15 colon is 57%; with HT29 colon, 49.8%; in the assay with SNB-75 CNS, 15.5%; in the assay with SNB-19 CNS, 53.2%; with U251 CNS, 71.8%; in the assay with PC-3 prostate, 49%. Besides, the growth is 40.7% in the assay on SK-MEL-5 melanoma, 52.4% with LOX IMVI melanoma and 68.7% in the assay on SK-MEL-28 melanoma.
Consider `COc1cnc2c(c1)C(=O)c1c-2n(CCCNC(C)C)c(=O)c2cc([N+](=O)[O-])ccc12`, for which the growth is -56.2% (active) with HCT-15 colon; -33.7% (active) with HT29 colon; -79.2% (active) in the assay with SNB-75 CNS; -44.7% (active) with SNB-19 CNS; -80.6% (active) in the assay with U251 CNS; -54.3% (active) in the assay with PC-3 prostate. Besides, the growth is -98.9% (active) with SK-MEL-5 melanoma, -86.9% (active) with LOX IMVI melanoma and -62.6% (active) with SK-MEL-28 melanoma.
Take `CCCCC[C@H]1C/C=C2/C(=O)C(Cl)=C[C@@H]2C/C=C\CCCC(=O)O1`: the growth is -61.9% (active) in the assay on HCT-15 colon; -22.6% (active) in the assay with HT29 colon; 5.2% (active) in the assay on SNB-75 CNS; -73.4% (active) in the assay on SNB-19 CNS; -91.7% (active) in the assay on U251 CNS; -46.6% (active) with PC-3 prostate. Further, the growth with SK-MEL-5 melanoma was -77.5% (active); in the assay with LOX IMVI melanoma it was -85.2% (active); with SK-MEL-28 melanoma, -64.7% (active).
Turning to `COc1ccc2[nH]c(-c3ccc(Cl)cc3)cc(=O)c2c1`, the growth in the assay with HCT-15 colon was 96.4%; with HT29 colon it was 96.3%; with SNB-75 CNS, 93.4%; in the assay with SNB-19 CNS, 96%; in the assay with U251 CNS it was 96.7%; with PC-3 prostate, 88%. Further, the growth is 95.6% in the assay with SK-MEL-5 melanoma, 100% in the assay with LOX IMVI melanoma and 104% in the assay on SK-MEL-28 melanoma.
As for `CC(=O)OC(C)COc1ccc(-c2ccccc2)cc1` (stereo not drawn), the growth in the assay on HCT-15 colon was 107%; in the assay with HT29 colon, 86%; in the assay with SNB-75 CNS it was 89.6%; with SNB-19 CNS it was 103%; in the assay with U251 CNS, 76.4%; in the assay on PC-3 prostate it was 86.1%. Moreover, the growth in the assay with SK-MEL-5 melanoma was 99.8%; in the assay with LOX IMVI melanoma, 110%; in the assay on SK-MEL-28 melanoma it was 104%.
On to `Cc1cc(N(CCCNc2ccnc3cc(Cl)ccc23)Cc2ccco2)nc(N2CCN(C)CC2)n1`, for which the growth in the assay on HCT-15 colon was 16.9%; in the assay on HT29 colon, 12.4%; in the assay with SNB-75 CNS, 68.7%; in the assay with SNB-19 CNS it was 58.2%; with U251 CNS it was 28.6%; in the assay with PC-3 prostate, 51.5%. Also, the growth was -42.6% (active) with SK-MEL-5 melanoma, 0.725% (active) with LOX IMVI melanoma and -75.2% (active) in the assay on SK-MEL-28 melanoma.
Consider `N#Cc1cnc2cc(OC[C@@H](O)CO)c(NC(=O)C3CCCC3)cc2c1Nc1ccc(OCc2cccc(F)c2)c(Cl)c1`, for which the growth in the assay on HCT-15 colon was 29.4%; in the assay with HT29 colon, -11.3% (active); in the assay on SNB-75 CNS, -0.333% (active); with SNB-19 CNS, 65.3%; in the assay with U251 CNS, 61.9%; with PC-3 prostate it was -58.9% (active). For the same compound, the results for the growth in the assay with SK-MEL-5 melanoma, in the assay on LOX IMVI melanoma and in the assay with SK-MEL-28 melanoma were 61.5%, -84.8% (active) and -85.2% (active), respectively.
Take `Cn1c(=O)c2c(ncn2CC(=O)Nc2ccc(S(N)(=O)=O)cc2)n(C)c1=O`: the growth in the assay on HCT-15 colon was 106%; with HT29 colon, 94.8%; with SNB-75 CNS it was 87.8%; with SNB-19 CNS, 102%; in the assay with U251 CNS it was 96.6%; in the assay on PC-3 prostate, 83.4%. For the same compound, the growth is 111% with SK-MEL-5 melanoma, 97.6% with LOX IMVI melanoma and 115% in the assay on SK-MEL-28 melanoma.
Consider `COc1cc(/C=N/Nc2ncnc3c2c(C)nn3-c2ccc(F)cc2)ccc1O`, for which the growth in the assay with HCT-15 colon was 81.1%; in the assay with HT29 colon, 92.3%; in the assay with SNB-75 CNS, 82.5%; in the assay on SNB-19 CNS, 93.3%; with U251 CNS, 94.4%; in the assay with PC-3 prostate it was 73%. Also, the growth was 56.6% in the assay on SK-MEL-5 melanoma, 81% in the assay with LOX IMVI melanoma and 107% in the assay with SK-MEL-28 melanoma.
`CN(C)CCCCC(C(=O)CBr)(c1ccccc1)c1ccccc1`: the growth with HCT-15 colon was -33.9% (active); in the assay on HT29 colon it was 8.94% (active); with SNB-75 CNS, 46%; in the assay with SNB-19 CNS it was 82.6%; in the assay with U251 CNS, 41.5%; with PC-3 prostate, 51.6%. The growth is 35% in the assay with SK-MEL-5 melanoma, -39% (active) in the assay on LOX IMVI melanoma and 23.6% in the assay with SK-MEL-28 melanoma.
As to `Fc1ccc(Nc2nc(Nc3ccc(-c4nc5ccccc5[nH]4)cc3)nc(N3CCCC3)n2)cc1`, the growth in the assay on HCT-15 colon was -8.99% (active); in the assay on HT29 colon it was 36.1%; in the assay on SNB-75 CNS, 65.4%; in the assay with SNB-19 CNS, 103%; in the assay on U251 CNS it was 55.8%; in the assay on PC-3 prostate it was 33.8%. In addition, the growth with SK-MEL-5 melanoma was 87%; with LOX IMVI melanoma, 3.18% (active); with SK-MEL-28 melanoma, 47.7%.
As for `O=C1CCCC=CC[C@H]2C=C(Cl)C(=O)C2=CC[C@H](CCCCC(F)(F)F)OC(=O)CCCC=CC[C@H]2C=C(Cl)C(=O)C2=CC[C@H](CCCCC(F)(F)F)OC(=O)CCCC=CC[C@H]2C=C(Cl)C(=O)C2=CC[C@H](CCCCC(F)(F)F)O1`, the growth is 68.6% [6.25 µM] in the assay with HCT-15 colon; 42.2% [6.25 µM] in the assay with HT29 colon; 95.9% [6.25 µM] with SNB-75 CNS; 65.2% [6.25 µM] in the assay on SNB-19 CNS; 36.4% [6.25 µM] with U251 CNS; 71.9% [6.25 µM] with PC-3 prostate. For the same compound, the figures for the growth in the assay with SK-MEL-5 melanoma, with LOX IMVI melanoma and with SK-MEL-28 melanoma were 59.4% [6.25 µM], 18.7% [6.25 µM] and 71.8% [6.25 µM], respectively.
As to `COc1cc(-c2cc3ncccc3c3nc(OCCN(C)C)c4cccnc4c23)cc(OC)c1OC`, the growth with HCT-15 colon is 23.1%; in the assay with HT29 colon, 9.99% (active); in the assay with SNB-75 CNS it was -36.8% (active); in the assay with SNB-19 CNS, 15%; in the assay with U251 CNS it was 11.8%; in the assay with PC-3 prostate, 16.2%. In addition, the growth was -7.91% (active) in the assay on SK-MEL-5 melanoma, -43.5% (active) in the assay on LOX IMVI melanoma and 31.6% in the assay on SK-MEL-28 melanoma.
As for `O=C1c2ccccc2NC(c2cn(-c3ccccc3)nc2-c2cccnc2)N1Cc1ccccc1` (stereo not drawn), the growth with HCT-15 colon is 84.7%; in the assay on HT29 colon, 84.5%; in the assay on SNB-75 CNS, 92.9%; with SNB-19 CNS, 109%; with U251 CNS it was 93.6%; with PC-3 prostate, 76.5%. For the same compound, the growth in the assay on SK-MEL-5 melanoma was 94.2%; in the assay with LOX IMVI melanoma, 80.2%; in the assay on SK-MEL-28 melanoma, 108%.
